Measurements taken from ChEMBL document CHEMBL2218924, “A broad activity screen in support of a chemogenomic map for kinase signalling research and drug discovery” (Biochem J, 2013).

Experiments:
[1] = biological target: Tyrosine-protein kinase Fer (Homo sapiens) (UniProt P16591); settings: at 10 µM
[2] = biological target: Tyrosine-protein kinase Fes/Fps (Homo sapiens) (UniProt P07332); settings: at 1 µM
[3] = biological target: Tyrosine-protein kinase Fes/Fps (Homo sapiens) (UniProt P07332); settings: at 10 µM
[4] = biological target: Tyrosine-protein kinase Fgr (Homo sapiens) (UniProt P09769); settings: at 1 µM
Sequence of Tyrosine-protein kinase Fgr (Homo sapiens) (P09769 2-529 limits assumed): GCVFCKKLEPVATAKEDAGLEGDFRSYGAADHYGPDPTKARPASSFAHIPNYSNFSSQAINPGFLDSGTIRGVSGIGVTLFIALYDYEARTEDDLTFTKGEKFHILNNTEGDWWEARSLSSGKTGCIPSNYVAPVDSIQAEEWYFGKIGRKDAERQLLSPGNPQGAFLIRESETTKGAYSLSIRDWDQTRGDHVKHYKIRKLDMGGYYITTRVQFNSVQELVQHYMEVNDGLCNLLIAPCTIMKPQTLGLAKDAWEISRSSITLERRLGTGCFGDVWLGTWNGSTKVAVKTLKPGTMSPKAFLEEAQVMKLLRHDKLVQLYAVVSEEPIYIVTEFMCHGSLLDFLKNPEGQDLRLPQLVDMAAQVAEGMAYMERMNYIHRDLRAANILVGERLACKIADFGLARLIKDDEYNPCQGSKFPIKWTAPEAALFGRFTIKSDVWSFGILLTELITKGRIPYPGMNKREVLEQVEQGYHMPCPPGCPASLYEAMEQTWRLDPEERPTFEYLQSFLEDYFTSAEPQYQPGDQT

[5] = biological target: Tyrosine-protein kinase Fgr (Homo sapiens) (UniProt P09769); settings: at 10 µM
[6] = biological target: Vascular endothelial growth factor receptor 1 (Homo sapiens) (UniProt P17948); settings: at 1 µM
Sequence of Vascular endothelial growth factor receptor 1 (Homo sapiens) (P17948 whole entry): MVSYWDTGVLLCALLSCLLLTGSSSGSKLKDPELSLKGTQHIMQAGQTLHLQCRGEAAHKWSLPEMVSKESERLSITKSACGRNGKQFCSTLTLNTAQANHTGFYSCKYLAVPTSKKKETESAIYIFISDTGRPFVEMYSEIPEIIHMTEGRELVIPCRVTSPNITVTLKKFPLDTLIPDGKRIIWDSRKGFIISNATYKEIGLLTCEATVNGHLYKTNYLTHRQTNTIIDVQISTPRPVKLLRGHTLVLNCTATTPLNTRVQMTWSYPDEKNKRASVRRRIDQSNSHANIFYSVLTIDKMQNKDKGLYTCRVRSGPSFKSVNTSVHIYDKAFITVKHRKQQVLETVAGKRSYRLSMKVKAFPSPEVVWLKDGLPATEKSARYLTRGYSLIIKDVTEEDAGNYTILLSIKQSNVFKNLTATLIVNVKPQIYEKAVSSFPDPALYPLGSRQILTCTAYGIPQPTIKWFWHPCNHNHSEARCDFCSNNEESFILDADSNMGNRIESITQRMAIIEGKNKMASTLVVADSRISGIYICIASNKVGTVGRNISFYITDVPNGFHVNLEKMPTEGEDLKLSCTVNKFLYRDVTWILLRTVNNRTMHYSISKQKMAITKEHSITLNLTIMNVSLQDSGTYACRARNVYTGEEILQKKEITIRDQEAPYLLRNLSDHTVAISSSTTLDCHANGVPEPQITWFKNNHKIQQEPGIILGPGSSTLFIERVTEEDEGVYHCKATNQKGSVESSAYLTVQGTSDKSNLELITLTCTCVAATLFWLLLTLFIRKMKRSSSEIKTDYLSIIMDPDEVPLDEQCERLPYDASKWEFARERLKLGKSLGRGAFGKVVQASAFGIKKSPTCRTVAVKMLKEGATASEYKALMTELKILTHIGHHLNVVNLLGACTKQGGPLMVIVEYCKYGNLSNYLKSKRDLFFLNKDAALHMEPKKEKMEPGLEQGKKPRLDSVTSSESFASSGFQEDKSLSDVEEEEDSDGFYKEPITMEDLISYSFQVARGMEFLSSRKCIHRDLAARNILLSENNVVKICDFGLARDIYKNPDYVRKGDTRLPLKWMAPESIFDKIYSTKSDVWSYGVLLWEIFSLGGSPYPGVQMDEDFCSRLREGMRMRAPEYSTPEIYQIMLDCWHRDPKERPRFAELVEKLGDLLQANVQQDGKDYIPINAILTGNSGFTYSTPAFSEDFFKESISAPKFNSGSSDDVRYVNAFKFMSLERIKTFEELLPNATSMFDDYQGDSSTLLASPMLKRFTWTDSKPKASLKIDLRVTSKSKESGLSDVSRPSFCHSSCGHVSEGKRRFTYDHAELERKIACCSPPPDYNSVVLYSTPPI

[7] = biological target: Vascular endothelial growth factor receptor 1 (Homo sapiens) (UniProt P17948); settings: at 10 µM
[8] = biological target: Receptor-type tyrosine-protein kinase FLT3 (Homo sapiens) (UniProt P36888); settings: at 1 µM
Sequence of Receptor-type tyrosine-protein kinase FLT3 (Homo sapiens) (P36888 whole entry): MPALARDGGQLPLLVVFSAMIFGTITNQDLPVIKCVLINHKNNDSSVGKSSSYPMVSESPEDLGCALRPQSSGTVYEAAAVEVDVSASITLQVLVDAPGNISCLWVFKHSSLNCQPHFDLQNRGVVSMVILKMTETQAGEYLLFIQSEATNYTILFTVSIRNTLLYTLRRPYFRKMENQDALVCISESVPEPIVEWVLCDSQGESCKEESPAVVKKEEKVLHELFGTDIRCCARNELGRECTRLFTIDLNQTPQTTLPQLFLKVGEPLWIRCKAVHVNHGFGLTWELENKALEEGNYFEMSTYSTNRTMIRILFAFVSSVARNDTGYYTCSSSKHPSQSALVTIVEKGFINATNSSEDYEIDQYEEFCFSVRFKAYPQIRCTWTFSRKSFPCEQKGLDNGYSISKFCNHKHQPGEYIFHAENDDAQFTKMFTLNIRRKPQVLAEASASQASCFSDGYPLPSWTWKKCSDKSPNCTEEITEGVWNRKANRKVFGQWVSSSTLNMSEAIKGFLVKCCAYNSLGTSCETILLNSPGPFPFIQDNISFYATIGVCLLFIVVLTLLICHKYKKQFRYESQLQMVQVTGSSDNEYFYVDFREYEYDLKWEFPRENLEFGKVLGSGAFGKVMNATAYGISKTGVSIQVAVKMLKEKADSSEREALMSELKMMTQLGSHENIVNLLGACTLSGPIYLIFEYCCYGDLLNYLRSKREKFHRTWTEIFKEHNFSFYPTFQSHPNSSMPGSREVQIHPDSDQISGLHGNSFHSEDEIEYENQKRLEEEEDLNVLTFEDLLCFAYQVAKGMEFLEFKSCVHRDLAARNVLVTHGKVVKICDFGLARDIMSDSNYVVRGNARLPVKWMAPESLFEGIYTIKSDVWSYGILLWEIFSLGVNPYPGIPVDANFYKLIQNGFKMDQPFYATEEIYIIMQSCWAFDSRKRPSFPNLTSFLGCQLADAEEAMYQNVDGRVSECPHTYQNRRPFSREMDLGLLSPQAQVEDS

[9] = biological target: Receptor-type tyrosine-protein kinase FLT3 (Homo sapiens) (UniProt P36888); settings: at 10 µM
[10] = biological target: Vascular endothelial growth factor receptor 3 (Homo sapiens) (UniProt P35916); settings: at 1 µM
[11] = biological target: Vascular endothelial growth factor receptor 3 (Homo sapiens) (UniProt P35916); settings: at 10 µM
[12] = biological target: Macrophage colony-stimulating factor 1 receptor (Homo sapiens) (UniProt P07333); settings: at 1 µM
[13] = biological target: Macrophage colony-stimulating factor 1 receptor (Homo sapiens) (UniProt P07333); settings: at 10 µM
[14] = biological target: Tyrosine-protein kinase Fyn (Homo sapiens) (UniProt P06241); settings: at 1 µM
Sequence of Tyrosine-protein kinase Fyn (Homo sapiens) (P06241 2-537 limits assumed): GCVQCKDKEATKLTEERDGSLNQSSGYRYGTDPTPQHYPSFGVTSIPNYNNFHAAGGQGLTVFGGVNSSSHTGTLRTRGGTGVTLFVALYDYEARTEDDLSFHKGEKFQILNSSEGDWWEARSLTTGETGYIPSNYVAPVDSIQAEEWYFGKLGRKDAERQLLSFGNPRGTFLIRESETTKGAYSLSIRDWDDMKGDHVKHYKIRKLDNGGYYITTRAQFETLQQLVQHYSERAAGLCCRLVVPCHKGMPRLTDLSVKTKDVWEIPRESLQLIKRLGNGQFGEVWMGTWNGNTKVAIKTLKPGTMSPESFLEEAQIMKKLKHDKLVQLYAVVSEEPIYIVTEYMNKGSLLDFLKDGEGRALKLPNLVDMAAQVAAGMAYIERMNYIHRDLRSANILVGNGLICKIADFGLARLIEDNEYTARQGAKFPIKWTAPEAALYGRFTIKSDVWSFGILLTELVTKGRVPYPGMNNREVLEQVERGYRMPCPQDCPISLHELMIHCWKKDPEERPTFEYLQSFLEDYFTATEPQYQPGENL

[15] = biological target: Tyrosine-protein kinase Fyn (Homo sapiens) (UniProt P06241); settings: at 10 µM
[16] = biological target: T1, Mitogen-activated protein kinase kinase kinase kinase 2 (Homo sapiens) (UniProt Q12851); settings: at 1 µM
T1 sequence (whole entry): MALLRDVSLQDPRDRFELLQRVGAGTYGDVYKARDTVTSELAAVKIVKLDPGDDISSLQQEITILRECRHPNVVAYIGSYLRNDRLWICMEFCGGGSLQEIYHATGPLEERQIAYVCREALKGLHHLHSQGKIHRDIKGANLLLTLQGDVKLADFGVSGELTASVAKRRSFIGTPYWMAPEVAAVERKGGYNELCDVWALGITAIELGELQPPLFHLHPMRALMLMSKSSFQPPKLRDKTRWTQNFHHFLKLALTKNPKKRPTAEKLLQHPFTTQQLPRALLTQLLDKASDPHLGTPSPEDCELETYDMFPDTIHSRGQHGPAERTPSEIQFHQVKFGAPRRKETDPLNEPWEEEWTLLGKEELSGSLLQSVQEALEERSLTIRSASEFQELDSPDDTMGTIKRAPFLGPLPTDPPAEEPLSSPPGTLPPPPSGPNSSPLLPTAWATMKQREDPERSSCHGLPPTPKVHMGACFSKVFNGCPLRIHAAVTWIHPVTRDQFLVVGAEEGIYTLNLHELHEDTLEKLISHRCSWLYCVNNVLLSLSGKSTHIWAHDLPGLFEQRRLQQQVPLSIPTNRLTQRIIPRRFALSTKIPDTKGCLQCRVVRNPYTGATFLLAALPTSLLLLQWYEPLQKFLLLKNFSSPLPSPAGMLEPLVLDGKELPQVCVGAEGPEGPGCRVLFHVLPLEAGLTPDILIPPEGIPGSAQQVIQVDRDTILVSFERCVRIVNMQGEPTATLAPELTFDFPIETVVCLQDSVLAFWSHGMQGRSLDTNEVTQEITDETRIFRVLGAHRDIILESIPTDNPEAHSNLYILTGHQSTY

[17] = biological target: T1, Mitogen-activated protein kinase kinase kinase kinase 2 (Homo sapiens); settings: at 10 µM
[18] = biological target: G protein-coupled receptor kinase 5 (Homo sapiens) (UniProt P34947); settings: at 10 µM
[19] = biological target: T2, Rhodopsin kinase GRK7 (Homo sapiens) (UniProt Q8WTQ7); settings: at 1 µM
T2 sequence (whole entry): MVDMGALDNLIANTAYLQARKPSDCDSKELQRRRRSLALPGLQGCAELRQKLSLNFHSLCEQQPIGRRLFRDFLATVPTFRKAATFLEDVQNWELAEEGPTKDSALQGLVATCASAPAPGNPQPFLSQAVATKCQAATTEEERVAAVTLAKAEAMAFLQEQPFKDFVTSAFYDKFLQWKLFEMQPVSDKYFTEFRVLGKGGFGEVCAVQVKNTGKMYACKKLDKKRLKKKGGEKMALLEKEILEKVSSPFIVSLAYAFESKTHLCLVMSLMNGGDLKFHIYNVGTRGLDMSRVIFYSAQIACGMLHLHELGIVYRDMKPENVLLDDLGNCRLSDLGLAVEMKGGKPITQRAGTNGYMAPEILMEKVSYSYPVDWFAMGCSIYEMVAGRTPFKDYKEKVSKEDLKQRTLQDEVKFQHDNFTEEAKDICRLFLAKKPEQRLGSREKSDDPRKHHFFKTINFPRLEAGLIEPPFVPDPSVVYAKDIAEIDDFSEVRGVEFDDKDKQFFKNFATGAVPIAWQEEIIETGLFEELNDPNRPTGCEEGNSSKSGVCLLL

[20] = biological target: G protein-coupled receptor kinase 6 (Homo sapiens) (UniProt P43250); settings: at 10 µM
Sequence of G protein-coupled receptor kinase 6 (Homo sapiens) (P43250 whole entry, looked up): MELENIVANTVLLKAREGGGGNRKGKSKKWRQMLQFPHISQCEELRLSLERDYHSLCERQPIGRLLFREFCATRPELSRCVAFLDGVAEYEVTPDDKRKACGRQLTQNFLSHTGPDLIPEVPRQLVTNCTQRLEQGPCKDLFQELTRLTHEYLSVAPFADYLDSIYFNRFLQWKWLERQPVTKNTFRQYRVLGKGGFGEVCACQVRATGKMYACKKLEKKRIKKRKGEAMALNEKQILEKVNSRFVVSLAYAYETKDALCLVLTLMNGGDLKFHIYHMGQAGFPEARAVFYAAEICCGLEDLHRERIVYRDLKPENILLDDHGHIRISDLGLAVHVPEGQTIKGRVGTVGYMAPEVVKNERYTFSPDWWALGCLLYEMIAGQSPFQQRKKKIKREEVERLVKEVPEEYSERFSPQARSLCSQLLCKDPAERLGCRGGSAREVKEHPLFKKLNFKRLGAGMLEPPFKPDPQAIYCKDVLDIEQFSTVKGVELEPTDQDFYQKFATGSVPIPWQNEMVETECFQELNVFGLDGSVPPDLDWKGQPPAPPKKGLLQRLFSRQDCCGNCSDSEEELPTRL

Sequence of Tyrosine-protein kinase Fes/Fps (Homo sapiens) (P07332 whole entry): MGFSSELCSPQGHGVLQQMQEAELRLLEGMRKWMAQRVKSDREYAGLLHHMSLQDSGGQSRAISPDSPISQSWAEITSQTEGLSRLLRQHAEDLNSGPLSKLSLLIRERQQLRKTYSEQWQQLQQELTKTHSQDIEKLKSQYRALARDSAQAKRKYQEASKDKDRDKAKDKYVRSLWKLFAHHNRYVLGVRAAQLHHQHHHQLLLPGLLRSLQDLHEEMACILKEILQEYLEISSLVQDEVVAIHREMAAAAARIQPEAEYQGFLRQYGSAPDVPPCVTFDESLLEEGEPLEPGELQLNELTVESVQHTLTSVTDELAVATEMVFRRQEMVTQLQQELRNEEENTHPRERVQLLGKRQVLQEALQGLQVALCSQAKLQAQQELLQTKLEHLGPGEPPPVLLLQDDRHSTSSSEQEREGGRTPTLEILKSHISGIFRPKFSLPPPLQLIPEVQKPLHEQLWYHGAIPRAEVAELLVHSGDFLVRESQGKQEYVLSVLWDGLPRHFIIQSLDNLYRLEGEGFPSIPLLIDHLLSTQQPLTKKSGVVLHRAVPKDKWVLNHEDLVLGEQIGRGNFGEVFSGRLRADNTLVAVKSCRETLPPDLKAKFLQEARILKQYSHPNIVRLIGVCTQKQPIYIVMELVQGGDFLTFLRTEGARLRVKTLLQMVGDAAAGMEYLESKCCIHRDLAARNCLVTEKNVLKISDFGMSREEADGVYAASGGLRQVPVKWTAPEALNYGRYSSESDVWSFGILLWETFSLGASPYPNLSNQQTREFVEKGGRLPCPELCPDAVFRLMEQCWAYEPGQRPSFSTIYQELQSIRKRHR

Compound | residual activity [1] [%] | residual activity [2] [%] | residual activity [3] [%] | residual activity [4] [%] | residual activity [5] [%] | residual activity [6] [%] | residual activity [7] [%] | residual activity [8] [%] | residual activity [9] [%] | residual activity [10] [%] | residual activity [11] [%] | residual activity [12] [%] | residual activity [13] [%] | residual activity [14] [%] | residual activity [15] [%] | residual activity [16] [%] | residual activity [17] [%] | residual activity [18] [%] | residual activity [19] [%] | residual activity [20] [%]
Cn1nc2c3c(cccc31)C(=O)c1ccccc1-2 | 76 | 98 | 94 | 98 | 89 | 75 | 52 | 50 | 20 | 57 | 16 | 72 | 51 | 65 | 3 | 60 | 19 | 98 | 92 | –
N#CCCc1ccc2c(c1)-c1[nH]c3ccc([N+](=O)[O-])cc3c1CC(=O)N2 | – | 16 | 5 | 15 | 6 | 24 | 11 | 19 | 8 | 10 | 2 | 24 | 19 | 17 | 1 | 2 | 2 | – | – | –
C[C@@H](N)[C@H]1CC[C@H](C(=O)Nc2ccncc2)CC1 | – | 108 | 108 | 103 | 90 | 118 | 108 | 97 | 95 | 100 | 104 | 98 | 110 | 111 | 112 | – | 88 | 90 | 97 | 106
Oc1n[nH]c2nnc(-c3c(-c4ccccc4)nn4ccccc34)cc12 | 91 | 92 | 108 | 89 | 95 | 86 | 80 | 76 | 63 | 89 | 60 | 49 | 15 | 75 | 77 | 82 | 75 | 97 | 85 | 85
Cc1cccc(-c2[nH]c(C(C)(C)C)nc2-c2ccc3c(c2)OCO3)n1 | – | – | 87 | – | 88 | 86 | 84 | – | 87 | 99 | 90 | – | – | 105 | 93 | 96 | 83 | 103 | 97 | 87
Cc1cc2ncc(-c3ccccc3)nc2cc1C | – | 107 | 93 | – | 91 | 85 | 83 | 47 | 25 | 58 | 26 | 36 | 6 | 98 | 27 | 98 | 90 | 102 | 102 | 101
COc1cc2ncnc(Nc3ccc(Oc4ccccc4)cc3)c2cc1OC | 76 | 102 | 90 | 7 | 2 | 18 | 4 | 39 | 11 | 7 | 0 | 49 | 53 | 2 | 0 | – | – | 104 | 103 | 88
CC#CC(=O)Nc1cc2c(Nc3ccc(F)c(Cl)c3)ncnc2cn1 | 94 | 118 | 81 | 105 | 95 | 94 | 101 | 96 | 85 | 98 | 93 | 88 | 83 | 96 | 88 | 91 | 84 | 93 | 98 | 83
CO[C@@H]1[C@H](N(C)C(=O)c2ccccc2)C[C@H]2O[C@]1(C)n1c3ccccc3c3c4c(c5c6ccccc6n2c5c31)C(=O)NC4 | 14 | 15 | 9 | 7 | 4 | 4 | 1 | – | – | 1 | 3 | 0 | 1 | 6 | 10 | 4 | 0 | 74 | 8 | 70
COc1ccc(C(=O)Nc2sc3c(c2C(N)=O)CCCC3)cc1OC | 91 | 123 | – | 110 | 93 | 72 | 81 | 32 | 35 | 10 | 12 | 39 | 43 | 79 | 95 | 81 | 81 | 93 | 92 | 84
N#Cc1cnc2cnc(NCc3cccnc3)cc2c1Nc1ccc(F)c(Cl)c1 | 95 | 19 | 12 | 11 | 4 | 14 | 7 | 2 | 0 | 8 | 2 | 58 | 60 | 87 | 74 | – | 3 | 91 | 120 | –
CC(=O)c1ccc(N2CCOCC2)cc1O | – | 133 | 94 | 110 | 102 | 106 | 97 | 102 | 86 | 93 | 88 | – | – | 80 | 96 | 91 | 89 | 86 | 95 | 91
Cc1ccc(S(=O)(=O)/C=C/C#N)cc1 | 99 | 97 | 108 | 108 | 105 | 96 | 100 | – | 89 | 98 | 89 | 84 | 89 | 88 | 100 | 90 | 89 | 101 | 95 | 94
O=c1c2ccccc2[nH]c(=S)n1CCN1CCC(=C(c2ccc(F)cc2)c2ccc(F)cc2)CC1 | 89 | 117 | 93 | 110 | 91 | 97 | 98 | 81 | 57 | 89 | 92 | 69 | 84 | 89 | 46 | 93 | 82 | 89 | 93 | 90
